# Results published in the supplement of paper PMC10105736.
# Values without a mark were called inactive.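 The calls were made as follows: active = MAPPIT score above the 99th percentile of random reference set scores in the same batch; inactive = at or below it.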
# B1: unk (protein)
# chain: MLANETNKLLLSSQQEKPNHYTYLKEFRVEQCQSFLQHKCNQHRPFVCFNWHFQNQRRRRPVRKRDGTFNYSADNYCTKYDETTGICPEGDECPYLHRTAGDTERRYHLRYYKTCMCVHDTDSRGYCVKNGLHCAFAHGMQDQRPPVYDIKELETLQNAESTLDSTNALNALDKERNLMNEDPKWQDTNYVLANYKTEPCKRPPRLCRQGYACPQYHNSKDKRRSPRKYKYRSTPCPNVKHGEEWGEPGNCEAGDNCQYCHTRTEQQFHPEIYKSTKCNDVQQAGYCPRSVFCAFAHVEPCSMDDPRENSLSASLANTSLLTRSSAPINIPNTTLSNSINDFNSGSFAVNIPSSSLTYSPTNHANLFNVDAFNYGGSNKLSNSLSATQNDSSLFFPSRIISPGFGDGLSISPSVRISELNTIRDDINSSSVGNSLFENTLNTAKNAFSLQSLQSQNNSDLGRITNELLTKNAQIHKLNGRFEDMACKLKIAELHRDKAKQEAQEWKERYDLAQIQLNLPAELRDLSIQKLKQLQSKLRTDLEEVDKVLYLENAKKCMKCEENNRTVTLEPCNHLSICNTCAESVTECPYCQVPVITTHT
# B2: zetaTry (protein)
# chain: MSSSWIVGLLAFLVSLVALTQGLPLLEDLDEKSVPDGRIVGGYATDIAQVPYQISLRYKGITTPENPFRHRCGGSIFNETTIVTAAHCVIGTVASQYKVVAGTNFQTGSDGVITNVKEIVMHEGYYSGAAYNNDIAILFVDPPLPLNNFTIKAIKLALEQPIEGTVSKVSGWGTTSPGGYSSNQLLAVDVPIVSNELCDQDYEDFGDETYRITSAMLCAGKRGVGGADACQGDSGGPLAVRDELYGVVSWGNSCALPNYPGVYANVAYLRPWIDAVLAGL
# B3: Mob2 (protein)
# chain: MNWAISNLTGGNRVSRAILVRYSSVPLADATNDGSSTAPQTPTASTPRPSSSHSSLSSTFAATFLHASSRHIPGRAVPRQNANGQNGGKGNASGAGGGAGGGGAGGASGGTGGTGAQAAGQLSLPLDVEETVTCFCRKARRKERDGDQNSTDTKLYLEESVLERKLPEADLKALVDLPAGLDYNEWLASHTLALFEHVNLVYGTISEFCTQSGCADMTGPGNRTYLWFDEKGKKTRVAAPQYIDYVMTFTQKTVSDESIFPTKYANEFPGSFESIARKILRLQFHVIAHLYAAHFREIALLGLHTHLNLTFAHLTALHRRFNLIDEKETDVLRDLEVALRLTDDTGGCQDATSTTSSVHDHSHSGDLQHQSLQQQQQHHNSSSNSTSSAEAFHVNSQSNNGSTSASASVSLIDGDAVAPPICTQPEAGAGCKPAGSSGLLGGILGDLTSGEFGDTTRYCTSAVPQAAAAAGAGVGGTAIGATDAAALNNGAGALHLNFSNNNNNNHNLNHHHHHHHHHGHHGHHHAAQQQQQHSGLIQCNAAGGGGNATGVATGGATAAASSTTTA
# B4: RpS21 (protein)
# chain: MENDAGENVDLYVPRKCSASNRIIHAKDHASVQLSIVDVDPETGRQTDGSKTYAICGEIRRMGESDDCIVRLAKKDGIITKNF
# B5: Or43b (protein)
# chain: MFGHFKLVYPAPISEPIQSRDSNAYMMETLRNSGLNLKNDFGIGRKIWRVFSFTYNMVILPVSFPINYVIHLAEFPPELLLQSLQLCLNTWCFALKFFTLIVYTHRLELANKHFDELDKYCVKPAEKRKVRDMVATITRLYLTFVVVYVLYATSTLLDGLLHHRVPYNTYYPFINWRVDRTQMYIQSFLEYFTVGYAIYVATATDSYPVIYVAALRTHILLLKDRIIYLGDPSNEGSSDPSYMFKSLVDCIKAHRTMLNFCDAIQPIISGTIFAQFIICGSILGIIMINMVLFADQSTRFGIVIYVMAVLLQTFPLCFYCNAIVDDCKELAHALFHSAWWVQDKRYQRTVIQFLQKLQQPMTFTAMNIFNINLATNINVAKFAFTVYAIASGMNLDQKLSIKE
# B6: Nup62 (protein)
# chain: MVFQLPTTTAAPTGGATSSFSFGLSTGTPAAAPASGAATTAPATKTTFSFGTPAPTAGIGGGDADNSKAQAPPAFGFGLGSGTASAPLTLGTQAAANPASTTSATATGTSAAPPAFGGFTAQPAASVVPTIATSAPNTAATTTGLLGGSGLGAPKTTAAASTTLTAAPSAIASTQGAAPAPTLSTGGAFANLTTETKTTDSSAVSTASQLSYHQLEEHINKWTLEFEEQEKVFTEQATQINAWDKLLISNNGKIVELNDAVKKVKTDQQVLDQELEFIATQQKELEDSLGPLEKEFVNLPRVDMERSQTYLMVENLDTQLKQMSEDLKEIIDNLNEANKGQDTTDPIIQIGKILNAHMNSLQWIESQSTNISKKLEDIGKIQDSQKRDIFRAPF
# B7: hth (protein)
# chain: MAQPRYDDGLHGYGMDSGAAAAAMYDPHAGHRPPGLQGLPSHHSPHMTHAAAAAATVGMHGYHSGAGGHGTPSHVSPVGNHLMGAIPEVHKRDKDAIYEHPLFPLLALIFEKCELATCTPREPGVQGGDVCSSESFNEDIAMFSKQIRSQKPYYTADPEVDSLMVQAIQVLRFHLLELEKVHELCDNFCHRYISCLKGKMPIDLVIDERDTTKPPELGSANGEGRSNADSTSHTDGASTPDVRPPSSSLSYGGAMNDDARSPGAGSTPGPLSQQPPALDTSDPDGKFLSSLNPSELTYDGRWCRREWSSPADARNADASRRLYSSVFLGSPDNFGTSASGDASNASIGSGEGTGEEDDDASGKKNQKKRGIFPKVATNILRAWLFQHLTHPYPSEDQKKQLAQDTGLTILQVNNWFINARRRIVQPMIDQSNRAVYTPHPGPSGYGHDAMGYMMDSQAHMMHRPPGDPGFHQGYPHYPPAEYYGQHL
# B8: Ubc4 (protein)
# chain: MANMAVSRIKREFKEVMRSEEIVQCSIKIELVNDSWTELRGEIAGPPDTPYEGGKFVLEIKVPETYPFNPPKVRFITRIWHPNISSVTGAICLDILKDNWAAAMTLRTVLLSLQALLAAAEPDDPQDAVVAYQFKDKYDLFLLTAKHWTNAYAGGPHTFPDCDSKIQRLRDMGIDEHEARAVLSKENWNLEKATEGLFS
# How the values were obtained:
# Assay in all cases: MAPPIT interaction score (arbitrary units); higher = stronger binary interaction signal, active = hit call of the paper
# CG32846 = conditions: MAPPIT configuration: N-N; pair source set: screen_1
# Git = conditions: MAPPIT configuration: N-N; pair source set: screen_2
# Mst87F = conditions: MAPPIT configuration: N-N; pair source set: screen_2
# CG31600 = conditions: MAPPIT configuration: N-C; pair source set: screen_4
# CG34168 = conditions: MAPPIT configuration: N-N; pair source set: Curagen_high_conf
# CG33514 = conditions: MAPPIT configuration: N-N; pair source set: DPIM
# cv = conditions: MAPPIT configuration: N-N; pair source set: DPIM
# dah = conditions: MAPPIT configuration: N-N; pair source set: DPIM
# CG30472 = conditions: pair source set: RRS
# CG32809 = conditions: MAPPIT configuration: N-N; pair source set: Curagen_low_conf
# RhoGAP92B = conditions: MAPPIT configuration: N-N; pair source set: Curagen_low_conf
# CG32425 = conditions: MAPPIT configuration: N-C; pair source set: screen_3
# CG5327 = conditions: MAPPIT configuration: N-C; pair source set: screen_3
# CG3356 = conditions: MAPPIT configuration: N-N; pair source set: Lit-BS-16
# sinah = conditions: MAPPIT configuration: N-N; pair source set: screen_1
# 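Also: HEK293T cells with Epo stimulation, STAT-responsive firefly luciferase reporter, fold induction versus unstimulated cells divided by the larger fold induction of two negative controls lacking either bait or prey.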
binder,measurement,setting,value
B1,MAPPIT interaction score,CG32846,-2.23
same,MAPPIT interaction score,Git,1.05
same,MAPPIT interaction score,Mst87F,0.54
B2,MAPPIT interaction score,CG31600,0.866
B3,MAPPIT interaction score,CG34168,0.212
B4,MAPPIT interaction score,CG33514,0.423
same,MAPPIT interaction score,cv,-0.17
same,MAPPIT interaction score,dah,-0.359
B5,MAPPIT interaction score,CG30472; MAPPIT configuration: N-C,0.0282
same,MAPPIT interaction score,CG30472; MAPPIT configuration: N-N,0.0958
B6,MAPPIT interaction score,CG32809,2.19
same,MAPPIT interaction score,RhoGAP92B,0.00556
B7,MAPPIT interaction score,CG32425,3.41
same,MAPPIT interaction score,CG5327,3.17
B8,MAPPIT interaction score,CG3356,0.159
same,MAPPIT interaction score,sinah,2.14
